# According to PMC4336329 (PLoS ONE, 2015):
# Screen size: about 310,000 compounds; about 14,000 (4.5%) showed an effect of 50% or more. Effects have a minus sign here. Only a selection was taken, and strong results are over-represented in it overall.
# Target: human ether-à-go-go-related gene (hERG) potassium channel (human, UniProt Q12809)
# Assay: primary screen, population patch clamp on CHO cells stably expressing hERG; higher = less effect of the substance
# 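Also: peak tail current of the secondary pulse compared with the same well before compound.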
# Chain of human ether-à-go-go-related gene (hERG) potassium channel (Q12809 whole entry, looked up): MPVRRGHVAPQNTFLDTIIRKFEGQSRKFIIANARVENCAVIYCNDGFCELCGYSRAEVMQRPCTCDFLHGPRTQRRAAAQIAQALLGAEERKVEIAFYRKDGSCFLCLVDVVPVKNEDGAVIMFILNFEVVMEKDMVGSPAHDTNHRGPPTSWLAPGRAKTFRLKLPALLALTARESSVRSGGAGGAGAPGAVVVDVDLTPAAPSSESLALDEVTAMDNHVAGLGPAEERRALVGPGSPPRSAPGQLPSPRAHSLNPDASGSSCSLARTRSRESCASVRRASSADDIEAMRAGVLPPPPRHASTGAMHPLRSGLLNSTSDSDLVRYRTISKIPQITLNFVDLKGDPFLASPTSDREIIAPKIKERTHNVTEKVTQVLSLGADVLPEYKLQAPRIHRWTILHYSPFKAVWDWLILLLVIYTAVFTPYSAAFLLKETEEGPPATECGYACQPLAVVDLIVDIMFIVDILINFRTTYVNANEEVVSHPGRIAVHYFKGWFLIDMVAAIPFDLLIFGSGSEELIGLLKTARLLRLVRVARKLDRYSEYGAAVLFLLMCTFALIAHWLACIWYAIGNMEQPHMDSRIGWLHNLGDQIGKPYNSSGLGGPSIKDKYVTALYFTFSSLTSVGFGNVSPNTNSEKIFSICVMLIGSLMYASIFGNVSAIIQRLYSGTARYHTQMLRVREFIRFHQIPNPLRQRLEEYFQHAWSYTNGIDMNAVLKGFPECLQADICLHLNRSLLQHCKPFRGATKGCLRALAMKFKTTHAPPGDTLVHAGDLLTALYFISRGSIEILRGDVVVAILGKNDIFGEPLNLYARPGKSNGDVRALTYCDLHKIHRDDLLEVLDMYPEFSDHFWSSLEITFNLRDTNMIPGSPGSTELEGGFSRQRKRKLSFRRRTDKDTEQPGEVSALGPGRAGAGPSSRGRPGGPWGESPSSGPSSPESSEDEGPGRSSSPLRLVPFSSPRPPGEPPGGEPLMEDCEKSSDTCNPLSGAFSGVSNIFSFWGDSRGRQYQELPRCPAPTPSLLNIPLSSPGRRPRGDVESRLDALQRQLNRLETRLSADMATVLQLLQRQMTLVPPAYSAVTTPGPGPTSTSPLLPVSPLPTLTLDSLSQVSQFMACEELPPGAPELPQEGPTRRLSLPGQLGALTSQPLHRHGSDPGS
row,Structure (SMILES),"hERG current change (%, negative = inhibition) at 10uM"
1,CCN(CC(=O)Nc1c(F)cccc1F)C(=O)c1cc(C)nc2ccccc12,9.3%
2,CC1(C)CC(=O)C=C(NC2=CC3OC(c4ccccc4)OCC3OC2=O)C1 (stereo not drawn),-0.196%
3,O=C(c1cc(F)ccc1F)C1CCCN(Cc2cccc(Cl)c2)C1 (stereo not drawn),4.01%
4,Cc1cc(S(=O)(=O)Nc2ccc(C(=O)NCC3(N(C)C)CCCCC3)cc2)ccc1F,-49.2%
5,CCOC(=O)/C=C1\CN(Cc2cc(OC)c(OC)c(OC)c2)S(=O)(=O)c2ccc(C(F)(F)F)cc21,-11.3%
6,COc1ccc(Cl)cc1NC(=O)CN1CCN(Cc2ccccc2)CC1,-68.9%
7,COc1cc2c(cc1OC)C(c1cccs1)N(C(=O)c1ccc(S(=O)(=O)N(C)C)cc1)CC2 (stereo not drawn),-72.6%
8,COc1ccc(C2C(C#N)=C(N)N(c3sc4c(c3C#N)CCCC4)C3=C2C(=O)CC(C)(C)C3)cc1 (stereo not drawn),-2.99%
9,O=C(NCCCN1CCOCC1)c1ccc2nc(Cc3cccc(Cl)c3)oc2c1,-7.7%
10,CC1CCc2sc(C(=O)Nc3ccc(N4CCOCC4)cc3)cc2C1 (stereo not drawn),11.6%
11,Cc1cc2nc(C)n(CCCNC(=O)Nc3ccc(C#N)cc3)c2cc1C,-34%
12,Cc1oc(-c2ccc(Cl)cc2)nc1CN1CCC(C(=O)NCc2cccs2)CC1,-61.5%
13,CC1CCCN(C(=O)c2ccccc2OC2CCN(S(C)(=O)=O)CC2)C1 (stereo not drawn),11.1%
14,CCCCc1cc2c(cc1NC(=O)CN1CCCCC1)OCCO2.Cl,3.82%
15,Br.O=C(CN1C2=NCCCN2c2ccccc21)c1ccc(Br)s1,-67.2%
16,c1ccc2[nH]c(NCCCN3CCOCC3)nc2c1,-6.61%
17,CCOC(=O)N1CCC(NC(=O)C2CCCN(Cc3nc(-c4ccc(CC)cc4)oc3C)C2)CC1 (stereo not drawn),-71.5%
18,COc1cc(CNCc2ccccn2)ccc1OCC(N)=O.Cl,-0.0507%
19,O=C(CCCN1CCC(C(=O)c2ccc(F)cc2)CC1)c1ccc(F)cc1,-78.5%
20,CCOC(=O)/C(C#N)=C/C=C1\C=Cc2ccccc2N1CC,7.18%
21,Cc1ccc(NC(=O)N/C=C/c2ccco2)cc1C,-1.57%
22,CN(C)CCSc1nc(N)c2c3c(sc2n1)CN(C)CC3,9.66%
23,O=C(/C=C/c1ccc(Cl)cc1)Nc1ccc(CN2CCOCC2)cc1,-28%
24,O=C(N/N=C/C=C/c1ccccc1)c1cccc(Br)c1,5.3%

row,Structure (SMILES),"hERG current change (%, negative = inhibition) at 10uM"
1,O=C(NC1CCCCC1)c1cc(S(=O)(=O)N2CCOCC2)c(Cl)cc1Cl,13.6%
2,O/C(=C\c1ccc2ccccc2n1)c1ccc(O)cc1O,4.33%
3,CN(Cc1nc2ccccc2n1C)S(C)(=O)=O,-5.28%
4,COc1ccccc1NC(=S)NC(NC(=O)CC(C)C)C(Cl)(Cl)Cl (stereo not drawn),22.2%
5,O=C1C=C(NNC(=O)c2ccncc2)CC(c2ccccc2)C1 (stereo not drawn),-1.64%
6,Cc1ccc(C(=O)Nc2cccc(C(F)(F)F)c2)cc1Nc1cncnc1.O=C(O)C(F)(F)F,-74.3%
7,CCCCOC(=O)C1=C(C)NC(=O)NC1c1ccc(N(C)C)cc1 (stereo not drawn),21.7%
8,CCCCNC(=O)CCC(=O)Nc1ccc2nc(N3CCCCC3)cc(C)c2c1,-18.5%
9,COc1cc(C(C)=O)ccc1OCC(O)CNCC1(N2CCCCC2)CCCCC1.O=C(O)C(=O)O (stereo not drawn),-42.1%
10,O=C1CC(N2CCN(c3nc4ccccc4s3)CC2)C(=O)N1c1ccc(F)cc1 (stereo not drawn),-53.5%
11,CCc1ccc(CN2CCC(N3CCC(C(=O)N4CCCC4)CC3)CC2)o1,-70%
12,O=C(C(Cc1ccccc1)n1cccc1)N1CCN(C2CCCCC2)CC1 (stereo not drawn),-56.6%
13,CC(=O)CCC(=O)N1CCC(n2nccc2NC(=O)c2ccccc2C)CC1,9.06%
14,Cc1cccc(C)c1-n1c(C)cc(/C=N/NC(=O)c2ccncc2)c1C,-12%
15,CCOC(=O)CSc1nnc(CNc2ccc(Cl)cc2)n1-c1ccccc1,11.2%
16,COc1cc(C(=O)Nc2ccc(S(=O)(=O)Nc3nccc(C)n3)cc2)cc(OC)c1OC,12.9%
17,CC(CCc1ccccc1)NC(=O)Cc1ccc(Br)cc1 (stereo not drawn),8.87%
18,COC(=O)c1[nH]c2c(c1C)C(=O)CC(c1ccc(OC)cc1)C2 (stereo not drawn),11%
19,CCOc1ccc(S(=O)(=O)N2CCC(C(=O)NCCN3CCOCC3)CC2)cc1C,1.77%
20,COc1cccc(O)c1CN1CCC(n2nccc2NC(=O)c2ccc3c(c2)OCO3)CC1,-24%
21,O=C1CCc2cc(S(=O)(=O)NC3CCCCC3)cc3c2N1CC3,1.44%
22,O=C(Nc1cccc(-c2cccc(Cl)c2)c1)C1CCN(CC2CCOC2)CC1 (stereo not drawn),-77.2%
23,COc1ccc(C(C)=O)cc1CSc1nc2cc(Cl)ccc2o1,9.66%
24,Cc1ccc(NC(=O)c2cc([N+](=O)[O-])ccc2N2CCCC2)cc1,-0.291%

row,Structure (SMILES),"hERG current change (%, negative = inhibition) at 10uM"
1,Cc1cc(C[n+]2ncsc2N)c2ncccc2c1.[Br-],-33.8%
2,CCC1CCc2sc(C(=O)N3CCCN(C)CC3)cc2C1 (stereo not drawn),-12.9%
3,COc1ccc(NC(=O)/C(N=Nc2cc(S(=O)(=O)Nc3ccc(OC)cc3)ccc2OC)=C(\C)O)cc1,24.2%
4,O=C(NCCc1ccccn1)c1ccc(OC2CCN(CCc3ccccc3)CC2)cc1,-41.9%
5,CCCC(=O)c1ccc(-c2ccccc2)cc1,-4.95%
6,Nc1n[nH]c(-c2ccc([N+](=O)[O-])cc2[N+](=O)[O-])n1,15.4%
7,CC(=O)Nc1ccc(S(=O)(=O)Oc2ccc(C(=S)N3CCCCC3)cc2)cc1,-16.6%
8,Cc1ccc(-c2nnc(SCC(=O)NNC(=O)COc3cccc4ccccc34)n2C)cc1,5.74%
9,COc1cc(C(=O)Nc2nc3ccc4nc(C)sc4c3s2)cc(OC)c1OC,-5.34%
10,COc1ccc(/C=N/NC(=O)c2cccc(Br)c2)cc1CSc1ccccn1,2.67%
11,c1cncc(-c2nc(N3CCCCCC3)c3ccccc3n2)c1,-92.9%
12,O=C(NCc1ccc2c(c1)OCO2)C1CCC(=O)N1C1CCCCC1 (stereo not drawn),-9.26%
13,COc1cccc(NC(C(=O)Nc2cccc(C(C)=O)c2)c2ccccc2)c1 (stereo not drawn),-7.56%
14,COc1cc(C(=O)OC(C)CN2CCCCC2)cc(OC)c1OC.Cl (stereo not drawn),-4.43%
15,O=c1c2ccccc2ncn1Cc1ccco1,-19.8%
16,O=C(NNc1cccc(Cl)c1)c1cccnc1Oc1ccccc1,-8.21%
17,Cc1nc(COC(=O)c2c(C)nn(-c3ccccc3)c2C)cs1,-2.05%
18,CC1(C)[C@H]2CC=C(CN3CCC(N4CCC(C(=O)N5CCCC5)CC4)CC3)[C@@H]1C2,-25.1%
19,COc1cccc(CNC(=O)C2CCN(c3cnccn3)CC2)c1,-12.4%
20,O=C(O)COc1cccc2nsnc12,4.42%
21,O=C(NCCCN1CCc2ccccc2C1)Nc1ccc(Br)cc1,-71.7%
22,CC(=O)C(Sc1ccc2nnc(-c3cccnc3)n2n1)C(C)=O,-2.29%
23,CCNS(=O)(=O)c1ccc(CCC(=O)NCc2cccnc2)cc1,16.8%
24,CC1CCCN(CCOc2cccc(Oc3ccccc3)c2)C1.O=C(O)C(=O)O (stereo not drawn),-64.7%

row,Structure (SMILES),"hERG current change (%, negative = inhibition) at 10uM"
1,O=C(c1cc(F)c(F)cc1Cl)N1CCN(CCc2ccccc2)CC1,-71.6%
2,COC(=O)c1cc(-c2ccc(OC)c(OC)c2)c2c(=O)[nH]c(=O)n(C)c2n1,21.3%
3,N#CCCN(CCC#N)C(=O)C1c2ccccc2Oc2ccccc21,14.4%
4,CCN(Cc1ccccc1)S(=O)(=O)c1ccc(C(=O)N(CCCN(C)C)c2nc3cc(OC)ccc3s2)cc1.Cl,-58.3%
5,Cc1cc(C)c(C(=O)CSc2n[nH]c(=O)n2C2CC2)cc1C,-9.54%
6,CCN(CC(=O)NCc1ccc(Cl)cc1)C(=O)NCc1ccc(Cl)cc1,-48.4%
7,CC1CCCC(C)N1CCCNC(=O)C(=O)Nc1ccc2nc3n(c(=O)c2c1)CCCCC3 (stereo not drawn),16.8%
8,CC(=O)c1cc(-c2ccccc2)n(CC(=O)N2CCCC2)c1C,13.3%
9,O=C(Nc1cccnc1)c1cccnc1Cl,4.09%
10,O=C(NC(=S)Nc1ccc(CN2CCOCC2)cc1)c1ccc2c(c1)OCCO2,-13.9%
11,CC(C)(C)CC(=O)NCCc1csc(-c2ccccc2)n1,-7.63%
12,O=C(CSc1nnc(-c2cccs2)n1CC1CCCO1)N1CCCC1 (stereo not drawn),-14.4%
13,O=C(c1cccs1)N1CCC(c2nc(-c3ccc(S(=O)(=O)N4CCOCC4)cc3)no2)CC1,-68.8%
14,Cc1c(N2C(=O)CS/C2=N\N=C\c2ccc(Cl)cc2)c(=O)n(-c2ccccc2)n1C,-32.2%
15,COc1ccc(CNCCc2ccc([N+](=O)[O-])cc2)c(OC)c1OC.O=C(O)C(=O)O,-68.9%
16,Cc1ccc(-n2cccn2)c(CN2CCCC(C(=O)c3ccc4c(c3)OCO4)C2)c1 (stereo not drawn),-77.2%
17,CCOc1ccccc1N1CCN(Cc2cccc(OC)c2O)CC1,-25.8%
18,COC(=O)C1=C(c2ccc(S(C)(=O)=O)cc2)C[C@@H]2CC[C@H]1N2C(=O)NCc1ccccc1,-29.6%
19,COc1ccccc1C1CC(c2ccc(NS(C)(=O)=O)cc2)=NN1C(=O)c1ccccc1 (stereo not drawn),-50.9%
20,CN(C)CCCN(C(=O)c1ccc(C(=O)c2ccccc2)cc1)c1nc2c(F)cccc2s1,-67.3%
21,CCN1CCN(c2cc(C)c3cc(NC(=S)NCCCOC)ccc3n2)CC1,5.8%
22,Cc1nc(SCC(=O)NC2CCCC2)[nH]c(=O)c1Cc1ccccc1,7.93%
23,Cl.N=c1n(CCCOc2ccc(F)cc2)c2ccccc2n1CC(N)=O,-41.6%
24,COc1cc(OC)c(NS(=O)(=O)c2cn(C)cn2)cc1Cl,5.67%
